Test results: PubChem BioAssay AID641 (Vanderbilt High Throughput Screening Facility, 2007)
Screen size: about 58,000 compounds; about 3,400 (5.9%) were called active. What follows is part of a selection rich in actives, with near analogues and random picks from the rest. Values without a mark were called inactive.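 The calls were made as follows: active = luminescence count or its row- and column-corrected plate score outside the 99.7% band of the plate's sample wells, on either side; inactive = the rest.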

target: D(1A) dopamine receptor (Homo sapiens) (UniProt P21728); assay: D1 CRE-luciferase signal change, two-sided – cell-based, HEK293 D1, dopamine EC30, D1 allosteric modulator project, primary screen (AID 641); conditions: dopamine EC30 potentiation, at 10 µM, actives deviate in either direction
Sequence (P21728 whole entry, looked up): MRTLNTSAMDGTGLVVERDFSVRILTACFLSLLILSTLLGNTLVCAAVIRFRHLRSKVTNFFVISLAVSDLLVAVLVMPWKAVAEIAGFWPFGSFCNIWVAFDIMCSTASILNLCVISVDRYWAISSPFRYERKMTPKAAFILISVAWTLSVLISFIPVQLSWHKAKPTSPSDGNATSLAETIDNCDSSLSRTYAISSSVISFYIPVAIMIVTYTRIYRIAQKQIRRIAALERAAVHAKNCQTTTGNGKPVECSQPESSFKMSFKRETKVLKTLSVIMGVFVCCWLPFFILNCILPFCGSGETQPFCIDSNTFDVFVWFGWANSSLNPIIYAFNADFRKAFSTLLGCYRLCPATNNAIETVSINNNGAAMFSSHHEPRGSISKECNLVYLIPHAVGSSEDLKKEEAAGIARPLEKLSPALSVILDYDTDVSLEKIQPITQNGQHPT

Structure (SMILES)	B-score
Cn1c(-c2ccc(F)cc2)cnc1SCC(=O)NCc1ccco1	-0.294
CCCN1C(=O)C(NC(C)=O)c2cc(OC)ccc21 (stereo not given)	0.478
Cc1cc(NC(=O)Nc2ccccc2)n(-c2ccccc2)n1	-0.331
COc1ccc(NC(=O)Nc2cccc3cccnc23)cc1	-0.391
CCOc1ccccc1C1CC(c2ccccc2)Nc2nc(N)nn21 (stereo not given)	5.88 (active)
Cc1nc(Nc2ccc3c(c2)OCCO3)c2nnn(Cc3ccccc3Cl)c2n1	-2.58
CN(CC(=O)NC1CCCCC1)S(=O)(=O)c1cccc2cccnc12	-1.04
O=c1c2ccccc2nc(CSc2nnnn2-c2ccccc2)n1-c1ccccc1	0.263
O=C(NCc1ccc2c(c1)OCO2)C1CCCN(S(=O)(=O)c2cccs2)C1 (stereo not given)	-0.0139
COc1ccc(-c2nnn(Cc3nc(N)nc(N4CCCCC4)n3)n2)cc1	5 (active)
O=C(NCCN1CCOCC1)c1ccc2c(c1)ncn2C1CCCC1	-0.956
CCOc1ccc(OCC)c(NC(=O)C(NS(=O)(=O)c2ccc3c(c2)oc(=O)n3C)C(C)C)c1 (stereo not given)	-0.175
CCOC(=O)c1cc2ccccc2nc1C	0.135
O=C(CN1C(=O)c2ccccc2S1(=O)=O)N1CCc2ccccc21	-3.68 (active)
CN(C)/C=C1/C(=O)Nc2ccccc21	0.196
c1ccc(CCC2=NCCn3cccc32)cc1	-0.434
COc1ccccc1NC1=NC2(CCCC2)N=C(N)N1	-3.14 (active)
CCCC(=O)C1=C(N(C)c2ccccc2)CC(C)(C)C(C(=O)OC)C1=O (stereo not given)	0.78
O=[n+]1c2c(n([O-])c3cc(Br)ccc31)CCC2	-0.651
C=CCn1cnc2scc(-c3ccccc3)c2c1=O	10.5 (active)
CCOc1ccc(C(=O)N(Cc2ccc(N(C)C)cc2)C2CCS(=O)(=O)C2)cc1 (stereo not given)	0.116
Cc1cc(C(F)(F)F)nn1-c1nc(-c2ccco2)cc(C(F)(F)F)n1	9.17 (active)

Structure (SMILES)	B-score
COCCN1Cc2cccc(C(=O)Nc3ccccc3OC)c2C1=O	0.446
CCOC(=O)C1CCN(C(=O)Nc2ccc(Cl)cc2)CC1	-0.339
COc1ccc(-c2nc(CS(=O)CC(=O)N3CCc4ccccc4C3)c(C)o2)cc1 (stereo not given)	-0.182
CCN(CC)CCN1C(=O)C(=O)/C(=C(/O)c2ccc(OC)c(OC)c2)C1c1ccccn1 (stereo not given)	-0.322
CC1(C)CC(=O)C(C=NCCC2=CCCCC2)=C(O)C1	1.52
CCCN1CCN(CCCNC(=O)CN2C(=O)COc3ccccc32)CC1	-0.525
CC1(C)CC(=O)C=C(NCCCNC2CCCCC2)C1	-0.045
CCCn1c(=NC(C)=O)c(C(=O)OCC)cc2c(=O)n3ccccc3nc21	4.16 (active)
COc1ccc(C2/C(=C(/O)c3ccccc3)C(=O)C(=O)N2c2ncccn2)cc1OC (stereo not given)	-0.0203
COc1ccccc1-c1nnc(SCC(=O)Nc2ccccc2)o1	-1.39
Cc1ccc(S(=O)(=O)NC(=O)N2CCCC(C)(C)C2)cc1	-6.08 (active)
COC(=O)c1ccc(NC(=O)CN(c2ccc(C)cc2)S(=O)(=O)c2c(C)n[nH]c2C)cc1	-1.32
CCCCCC(=O)Nc1ccc2oc(-c3ccncc3)nc2c1	-0.0351
CCc1nc2ccccc2n(CCOCCOCCn2c(=O)c(CC)nc3ccccc32)c1=O	2.08
Cc1nc2sc(C(c3ccco3)N3CCC4(CC3)OCCO4)c(O)n2n1 (stereo not given)	-0.00625
O=C(CSc1nnc(-c2cccs2)n1Cc1ccco1)c1ccc2c(c1)OCO2	-1.01
CCOc1cccc(C(=O)Nc2cccnc2)c1	0.108
O=C(c1cccc(C(=O)N2CCc3ccccc32)n1)N1CCc2ccccc21	0.928
CCn1c(SCC(=O)Nc2nc3ccc(OC)cc3s2)nnc1-c1ccoc1C	-0.00542
COc1ccc(C2CC(c3ccc(Cl)cc3Cl)Nc3nc(N)nn32)cc1OC (stereo not given)	-0.179
CCOC(=O)CN1C(=O)C(O)(CC(=O)c2ccccn2)c2ccccc21 (stereo not given)	-0.341
Cc1ccc(-n2nc3c(c2NC(=O)CCC2CCCCC2)CS(=O)C3)cc1 (stereo not given)	-0.56

Structure (SMILES)	B-score
COc1ccccc1NC(=O)C1=C(C)NC2=C(C(=O)CCC2)C1c1ccc(C)o1 (stereo not given)	0.26
COc1ccc(NC(=O)C2CCCN(S(=O)(=O)c3cccc4cccnc34)C2)cc1 (stereo not given)	-1.11
CCCCn1nc(C(=O)N2CCc3ccccc32)c2ccccc2c1=O	0.35
C=CCOC(=O)C1=C(C)OC(N)=C(C#N)C1c1ccc(F)cc1 (stereo not given)	0.241
N#CCCN1CCN(S(=O)(=O)c2ccc(S(=O)(=O)NC3CCCCC3)cc2)CC1	3.08 (active)
CN1C(=O)c2ccc(NC(=O)c3c(F)c(F)c(F)c(F)c3F)cc2C1=O	0.371
CCOc1cc(-c2noc(CCC(=O)N3CCOCC3)n2)ccc1OC	13.7 (active)
Cn1c2ccccc2c2c(C(=O)N3CCN(c4ccc(F)cc4)CC3)cn(C3CCCC3)c(=O)c21	0.395
CCn1c(Cc2ccccc2)nnc1SCC(=O)Nc1ccccc1	-0.326
CCOC(=O)c1cc2n(c1N)-c1ccccc1C2=O	1.46
CC(=O)OC(C)C[N+](C)(C)C (stereo not given)	6.75 (active)
CCOC(=O)c1c(-c2ccc(C)cc2C)csc1NC(=O)CSc1nnnn1C	0.507
CCCc1[nH]nc2c1C(c1ccc(OC)c(Cn3nc(C)c(Br)c3C)c1)C(C#N)=C(N)O2 (stereo not given)	0.961
Cc1cccc(N2CCN(C(c3ccccc3)c3nnnn3CC3CCCO3)CC2)c1C (stereo not given)	-1.87
Cc1ccccc1C(=O)Nc1cccc(-c2nnc(SCC(=O)O)n2C)c1	-0.574
CCSc1nc(C)nc2c1oc1ccccc12	10.5 (active)
COc1ccc(OC)c(N=Cc2c(O)[nH]c3ccccc23)c1	1.65
CC(=O)NS(=O)(=O)c1ccccc1	0.0902
Cc1ccccc1OCC(=O)Nc1ccc(N2CCN(C(=O)C(C)C)CC2)c(Cl)c1	-0.399
Cc1ccc(-n2ncc3c(N4CCN(c5ccc(F)cc5)CC4)ncnc32)c(C)c1	-2.95 (active)
CCn1c(SCC(=O)Nc2ccccc2F)nc2c(c1=O)SC(C)C2 (stereo not given)	0.8
